Results published in PubChem BioAssay AID1159580 (chemical genetic matrix, 2015).
Among all 5,500 compounds or so, about 2,000 (36%) were called active. About 18% were inconclusive and are not listed. Cut-off read from the data, not from the text of the source: active = normalized growth mostly below about 0.91 (no sharp cut-off); inconclusive = no clear call, values can overlap the other calls; inactive = mostly above about 0.92. The list shows a part of the results.

Experiment: chemical genetic growth profiling, strain panel (AID 1159580);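 note: tested at 20 µM; growth read once vehicle control cultures reached saturation at 30 °C; 1 = growth at the plate median or of vehicle wells; lower values mean less growth of the strain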
Settings: growth OD

Measured: normalized growth

CCn1cc(C(=O)O)c(=O)c2cc(F)c(N3CCNCC3)cc21
inactive: S. cerevisiae deletion strains, locus YJR043C, strain POL32, hits give low values 0.99 | S. cerevisiae deletion strains, locus YJR066W, strain TOR1, hits give low values 0.954 | S. cerevisiae deletion strains, locus YKL009W, strain mrt4, hits give low values 0.994 | S. cerevisiae deletion strains, locus YKL068W, hits give low values 1.01 | S. cerevisiae deletion strains, locus YKL085W, strain MDH1 (second series), hits give low values 1 | S. cerevisiae deletion strains, locus YKL085W, strain MDH1, hits give low values 1 | S. cerevisiae deletion strains, locus YKL160W, strain elf1, hits give low values 1.02 | S. cerevisiae deletion strains, locus YKL190W, strain CNB1, hits give low values 1.01 | S. cerevisiae deletion strains, locus YKR001C, strain vps1, hits give low values 0.985 | S. cerevisiae deletion strains, locus YKR026C, strain gcn3, hits give low values 0.978 | S. cerevisiae deletion strains, locus YKR091W, strain srl3, hits give low values 0.992 | S. cerevisiae deletion strains, locus YLL001W, strain dnm1, hits give low values 0.998 | S. cerevisiae deletion strains, locus YLL026W, hits give low values 0.992 | S. cerevisiae deletion strains, locus YLL041C, strain sdh2, hits give low values 0.981 | S. cerevisiae deletion strains, locus YLR027C, strain aat2, hits give low values 0.988 | S. cerevisiae deletion strains, locus YLR039C, strain RIC1, hits give low values 0.92 | S. cerevisiae deletion strains, locus YLR058C, strain SHM2, hits give low values 1.01 | S. cerevisiae deletion strains, locus YLR102C, strain apc9, hits give low values 1 | S. cerevisiae deletion strains, locus YLR113W, strain HOG1, hits give low values 1.02 | S. cerevisiae deletion strains, locus YLR221C, strain rsa3, hits give low values 1.01 | S. cerevisiae deletion strains, locus YLR258W, strain gsy2, hits give low values 0.988 | S. cerevisiae deletion strains, locus YLR262C, strain YPT6 (second series), hits give low values 0.97 | S. cerevisiae deletion strains, locus YLR262C, strain YPT6, hits give low values 0.92 | S. cerevisiae deletion strains, locus YLR268W, strain sec22, hits give low values 0.96 | S. cerevisiae deletion strains, locus YLR320W, strain mms22, hits give low values 0.998 | S. cerevisiae deletion strains, locus YLR330W, strain CHS5, hits give low values 1 | S. cerevisiae deletion strains, locus YLR342W, strain FKS1 (second series), hits give low values 0.927 | S. cerevisiae deletion strains, locus YLR342W, strain FKS1, hits give low values 0.991 | S. cerevisiae deletion strains, locus YLR357W, strain rsc2, hits give low values 0.95 | S. cerevisiae deletion strains, locus YLR370C, strain arc18, hits give low values 0.982 | S. cerevisiae deletion strains, locus YLR371W, strain rom2, hits give low values 1.01 | S. cerevisiae deletion strains, locus YLR384C, strain iki3, hits give low values 0.983 | S. cerevisiae deletion strains, locus YLR418C, strain cdc73, hits give low values 0.924 | S. cerevisiae deletion strains, locus YML016C, strain PPZ1, hits give low values 1 | S. cerevisiae deletion strains, locus YML032C, strain rad52, hits give low values 0.987 | S. cerevisiae deletion strains, locus YML120C, strain ndi1, hits give low values 0.976 | S. cerevisiae deletion strains, locus YML124C, strain tub3, hits give low values 1 | S. cerevisiae deletion strains, locus YMR058W, strain fet3, hits give low values 0.986 | S. cerevisiae deletion strains, locus YMR078C, strain ctf18, hits give low values 1.01 | S. cerevisiae deletion strains, locus YMR125W, strain sto1, hits give low values 0.965 | S. cerevisiae deletion strains, locus YMR129W, hits give low values 0.969 | S. cerevisiae deletion strains, locus YMR205C, strain PFK2, hits give low values 1.01 | S. cerevisiae deletion strains, locus YMR223W, strain ubp8, hits give low values 0.989 | S. cerevisiae deletion strains, locus YMR231W, strain pep5, hits give low values 0.987 | S. cerevisiae deletion strains, locus YMR263W, strain SAP30, hits give low values 0.998 | S. cerevisiae deletion strains, locus YMR307W, strain GAS1, hits give low values 0.899 | S. cerevisiae deletion strains, locus YNL067W, strain RPL9B, hits give low values 1.01 | S. cerevisiae deletion strains, locus YNL071W, strain lat1, hits give low values 0.962 | S. cerevisiae deletion strains, locus YNL128W, strain TEP1, hits give low values 1.03 | S. cerevisiae deletion strains, locus YNL183C, strain NPR1, hits give low values 0.962 | S. cerevisiae deletion strains, locus YNL209W, strain ssb2, hits give low values 0.986 | S. cerevisiae deletion strains, locus YNL233W, strain BNI4, hits give low values 0.998 | S. cerevisiae deletion strains, locus YNL248C, strain rpa49, hits give low values 0.992 | S. cerevisiae deletion strains, locus YNL250W, strain rad50, hits give low values 0.985 | S. cerevisiae deletion strains, locus YNL271C, strain bni1, hits give low values 0.986 | S. cerevisiae deletion strains, locus YNL298W, strain CLA4, hits give low values 0.99 | S. cerevisiae deletion strains, locus YNL307C, strain MCK1, hits give low values 0.997 | S. cerevisiae deletion strains, locus YNL322C, strain KRE1 (second series), hits give low values 0.981 | S. cerevisiae deletion strains, locus YNR049C, strain mso1, hits give low values 0.985 | S. cerevisiae deletion strains, locus YNR052C, strain pop2, hits give low values 0.998 | S. cerevisiae deletion strains, locus YOL006C, strain TOP1, hits give low values 0.965 | S. cerevisiae deletion strains, locus YOL012C, strain htz1 0.792 | S. cerevisiae deletion strains, locus YOL147C, strain pex11, hits give low values 0.999 | S. cerevisiae deletion strains, locus YOR001W, strain rrp6, hits give low values 0.94 | S. cerevisiae deletion strains, locus YOR061W, strain CKA2, hits give low values 1 | S. cerevisiae deletion strains, locus YOR069W, strain VPS5, hits give low values 1.01 | S. cerevisiae deletion strains, locus YOR070C, strain gyp1, hits give low values 0.979 | S. cerevisiae deletion strains, locus YOR080W, strain dia2, hits give low values 0.974 | S. cerevisiae deletion strains, locus YOR083W, strain WHI5, hits give low values 1.04 | S. cerevisiae deletion strains, locus YOR106W, strain vam3, hits give low values 1 | S. cerevisiae deletion strains, locus YOR136W, strain idh2, hits give low values 1.01 | S. cerevisiae deletion strains, locus YOR144C, strain elg1, hits give low values 0.998 | S. cerevisiae deletion strains, locus YOR184W, strain ser1, hits give low values 1.01 | S. cerevisiae deletion strains, locus YOR231W, strain MKK1, hits give low values 0.988 | S. cerevisiae deletion strains, locus YOR265W, strain rbl2, hits give low values 0.983 | S. cerevisiae deletion strains, locus YOR270C, strain vph1, hits give low values 0.956 | S. cerevisiae deletion strains, locus YOR290C, strain snf2, hits give low values 0.974 | S. cerevisiae deletion strains, locus YOR316C, strain cot1, hits give low values 1.01 | S. cerevisiae deletion strains, locus YPL051W, strain arl3, hits give low values 0.994 | S. cerevisiae deletion strains, locus YPL055C, strain LGE1, hits give low values 0.991 | S. cerevisiae deletion strains, locus YPL078C, strain atp4, hits give low values 0.979 | S. cerevisiae deletion strains, locus YPL106C, strain sse1, hits give low values 0.972 | S. cerevisiae deletion strains, locus YPL240C, strain hsp82, hits give low values 0.983 | S. cerevisiae deletion strains, locus YPL256C, strain CLN2, hits give low values 0.944 | S. cerevisiae deletion strains, locus YPR119W, strain clb2, hits give low values 1 | S. cerevisiae deletion strains, locus YPR141C, strain kar3, hits give low values 1 | S. cerevisiae deletion strains, locus YPR163C, strain tif3, hits give low values 1 | S. cerevisiae deletion strains, locus YPR167C, strain met16, hits give low values 1.01 | S. cerevisiae deletion strains, strain wtn01, hits give low values 0.998 | S. cerevisiae strains, strain wild type, hits give low values 1.01
